Measured values reported in PubChem BioAssay (NCI).
Compounds without any hit were thinned out: in the full panel of roughly 83,000, 20% have a hit.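 For each line, cells grew in 96-well plates with the test compound present at a single concentration for 48 hours.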 Calls of active or inactive are those of the source. The calls were made as follows: active = growth percent below 10; inactive = the rest.

System: T-47D breast
Assay: NCI-60 one-dose screen, 48 h (100 = growth as untreated, 0 = no growth, -100 = all killed)
Conditions: 10 µM

| Structure (SMILES) | growth |
| --- | --- |
| Fc1ccc(-c2cc(C(Cl)Cl)no2)cc1 | 110% (inactive) |
| CCCc1c(C)nc2scc(-c3ccc(Cl)cc3)n2c1=O | 86.5% (inactive) |
| O=C(O)c1cc(C(F)(F)F)cc(C(F)(F)F)c1 | 104% (inactive) |
| CC(=O)Nc1nc(C)c(C(=O)N/N=C/c2cccn2C)s1 | 121% (inactive) |
| CCOc1cc(Br)c(C(C)NC(=O)c2cccc(OC)c2)cc1OCC (stereo not drawn) | 80.8% (inactive) |
| CCN1CCN(c2ccc(Nc3ncnc4c3nnn4CCc3cc(OC)cc(OC)c3)cc2)CC1 | 73.3% (inactive) |
| CC(=O)OC1Oc2ccccc2-c2oc(=O)c(-c3cc(=O)oc4cc(O)ccc34)cc21 (stereo not drawn) | -17.5% (active) |
| Cc1ccc(-c2cc(C(=O)Nc3ccc(S(=O)(=O)N4CCCCC4)cc3)[nH]n2)c(O)c1 | 33.8% (inactive) |
| COc1ccc(-c2csc(NC(=O)CO[N+](=O)[O-])n2)cc1 | 57% (inactive) |
| CCN(CC)CCn1c(=N)n(CC(O)c2ccc(Cl)c(Cl)c2)c2ccccc21 (stereo not drawn) | 66.5% (inactive) |
| Cc1cc(Nc2cccc(F)c2)nc(NCc2ccccc2)n1 | 15.6% (inactive) |
| CCOC(=O)[C@@H]1[C@H](c2ccccc2)[C@H]([N+](=O)[O-])[C@H](c2cn(-c3ccccc3)nc2C)N1Cc1ccccc1 | 44% (inactive) |
| COc1ccc(C2C=C(c3ccc(Cl)cc3)N=C3SC=CN32)c(Br)c1 (stereo not drawn) | 71.8% (inactive) |
| CCCc1ccnc(NS(=O)(=O)c2ccc(N)cc2)n1 | 64% (inactive) |
| O=C1/C(=C/c2cccs2)CCC/C1=C\c1cccs1 | 17.8% (inactive) |
| COc1cc(Nc2ccnc(N3CCN(c4ccnc5cc(Cl)ccc45)CC3)n2)cc(OC)c1 | -16.6% (active) |
| Clc1ccc(-c2nc(-c3cccs3)cn3ccnc23)cc1 | 16.3% (inactive) |
| CCN1CCOC1C(C)C (stereo not drawn) | 101% (inactive) |
| Cn1cnc([N+](=O)[O-])c1Sc1nnc(-c2ccccc2)c(-c2ccccc2)n1 | 9.12% (active) |
| C=CCOc1ccc2c(c1)CC=C1[C@@H]2CC[C@]2(C)C(=O)/C(=N/O)C[C@@H]12 | 87.8% (inactive) |
| O=C(N/N=C\c1cc(Cl)ccc1O)c1ccncc1 | 30.1% (inactive) |
| Cc1nc2cc(-n3c(-c4ccc(F)cc4)nc4ccccc4c3=O)ccc2n1Cc1ccccc1 | -29% (active) |
| O=[N+]([O-])c1ccc2c(c1)Cc1cc(I)ccc1-2 | 105% (inactive) |
